Test results: PubChem BioAssay AID2148 (The Scripps Research Institute Molecular Screening Center, 2009)
Among all 2,400 compounds or so, about 1,500 (62%) were called active. The set was probably picked from earlier hits. A selection follows. A number with no mark means an inactive call. Rule as the data show it: active = inhibition above about 22%; inactive = the rest.

Target: Melanin-concentrating hormone receptor 1 (Homo sapiens) (UniProt Q99705)
Assay: MCHR1 antagonists in cells, counter-screen for GPR7 antagonist project, cell-based, fluorescence, human (AID 2148);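 also: 0% = vehicle with agonist and 100% = vehicle without agonist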
Conditions: MCHR1-expressing cells, fluorescence antagonist assay; at 4.4 µM; stronger effect = higher value

Compound	inhibition
O=C(CSc1nnc(-c2ccco2)o1)NCC(=O)c1ccccc1	19.5%
O=C(NCCCN1CCOCC1)c1ccc2c(c1)N(Cc1cccc(F)c1)C(=O)c1ccccc1S2	25.3% (active)
CCc1ccc2nc(N(CCCN(C)C)C(=O)c3ccc4c(c3)OCCO4)sc2c1	31.3% (active)
CCOC(=O)C1CSC(CC(=O)Nc2ccc(OCC)cc2)C(=O)N1 (centres undefined)	3.62%
COc1ccc([N+](=O)[O-])cc1N(CC(O)CN(CC(C)C)CC(C)C)S(=O)(=O)c1ccc(C)cc1 (centres undefined)	66% (active)
CC(C)(C)NCc1cc(Br)ccc1OC1CCCC1	11.2%
Cc1ccccc1CN1C(=O)c2ccccc2Sc2ccc(C(=O)NCCCN3CCOCC3)cc21	17%
Cc1ccccc1CN1C[C@@H]2C[C@@H](c3cn(C)nc3-c3ccccc3)N3CCC[C@@]23C1=O	21.2%
C=CCNC(=O)COC(=O)c1ccccc1C(=O)N(C)C1CCCCC1	-2.95%
CS(=O)(=O)N(CC(O)Cn1c2ccccc2c2ccccc21)c1cccc2ccccc12 (centres undefined)	41.7% (active)
COc1ccc(CS(=O)/C(Cl)=C(/Cl)C(=O)Nc2ccc(OC)nc2)cc1 (centres undefined)	63.9% (active)
COCCN(Cc1cc2cc3c(cc2nc1Cl)OCO3)C(=O)c1cccc(C)c1	37.5% (active)
CN(c1cccc(NC(=O)Nc2ccc(Cl)cc2)c1)S(C)(=O)=O	67.3% (active)
CS(=O)(=O)N(Cc1ccc(Cl)cc1)c1ccc(C(=O)NCCSCc2ccco2)cc1	22.2% (active)
O=C(NCCCN1CCN(c2ccc(F)cc2)CC1)Nc1ccc([N+](=O)[O-])cc1	65.1% (active)
Cc1cccc(CS(=O)(=O)c2ncc(Cl)c(C(=O)Nc3ccc(F)cc3)n2)c1	92.1% (active)
COc1ccc(C)cc1NC(=O)NCCCCc1ccccc1	22.6% (active)
O=C(NC(=O)c1ccccc1)Nc1ccccc1O	14.3%
CCn1c2ccc(F)cc2c2nnc(SCCN3CCOCC3)nc21	-2.62%
Cc1cc2c(cc1C)N(Cc1ccccc1)C1=NCCCN12	9.03%

Compound	inhibition
C=CCC1(CC=C)CCCN1C(=O)c1cc(COc2ccc(-n3cncn3)cc2)on1	55.2% (active)
Cn1c(=O)c([N+](=O)[O-])c(Oc2ccccc2)c2ccccc21	30.5% (active)
O=C(CSCc1ccc([N+](=O)[O-])cc1)NCCSCc1ccccc1	28.9% (active)
COc1cc(NC(=O)CN2C(=O)NC(C)(c3ccc(OC(F)F)cc3)C2=O)cc(OC)c1OC (centres undefined)	28.4% (active)
COc1cccc(CNCCc2c[nH]c3ccccc23)c1OCc1ccccc1F	83.6% (active)
Cc1ccc(NC(=O)CN2C(=O)NC(C)(c3ccc(Cl)cc3)C2=O)c(Br)c1 (centres undefined)	6.97%
O=C(COc1ccc(S(=O)(=O)Nc2cccc(C(F)(F)F)c2)cc1)N1CCOCC1	28% (active)
N=c1c2c(-c3ccccc3)c(-c3ccccc3)n(Cc3ccccc3)c2ncn1CCCO	38.1% (active)
CCc1c(C)nc2c(-c3ccccc3)c(C)nn2c1Nc1ccc(NC(C)=O)cc1	24.5% (active)
O=C(Nc1ccc2c(c1)OCO2)C1CC(c2c(F)cccc2Cl)=NO1 (centres undefined)	2.22%
Cc1cc(Cl)ccc1OCCCC(=O)Nc1cccc(-n2cnnn2)c1	45.7% (active)
Clc1ccc(C2CC(c3cccs3)n3ncnc3N2)cc1Cl (centres undefined)	15.5%
O=C(CN1C(=O)/C(=C/c2ccccc2F)Sc2ccccc21)NCc1cccnc1	63% (active)
CCOc1ccc(C(=O)NC(=S)Nc2ccc(N3CCOCC3)c(Cl)c2)cc1[N+](=O)[O-]	24.7% (active)
CCN(CC)CCOCCOc1ccc(Cl)c2ccccc12	19.4%
O=[N+]([O-])/C=C/c1ccc2c(ccn2Cc2ccccc2)c1	104% (active)
O=C(Nc1ccc2ccccc2c1)Nc1ccc2snnc2c1	61.5% (active)
CCN1CCN(c2c(Cl)cccc2NC(=O)c2ccc(Br)o2)CC1	21%
COc1ccc(C(=O)CSc2nnc(COc3ccccc3)n2Cc2ccco2)cc1	38.8% (active)
COc1ccccc1N1CCN(c2ncnc3sc(C)c(-c4ccccc4)c23)CC1	56.4% (active)

Compound	inhibition
CC1CN(C(=O)CCC(=O)NCCCN2CCC(Cc3ccccc3)CC2)c2cc(Cl)ccc2O1 (centres undefined)	49.6% (active)
Oc1cccc(/C=N/Nc2ccc(Cl)nn2)c1O	28.3% (active)
Cc1ccc2nc(C)c3c(c2c1)N(c1ccccc1)CC3	22.2% (active)
CCN1CCN(c2ccc([N+](=O)[O-])cc2C(=O)c2ccc(Cl)cc2)CC1	41.1% (active)
CCOc1ccc(Cn2nnc(C(=O)NCc3ccccc3)c2N)cc1	51.5% (active)
COc1ccc(C2Nc3ccccc3C(=O)N2Cc2ccccc2)cc1Cn1nnc2ccccc21 (centres undefined)	32.1% (active)
Cc1cccc(-c2nc3ccc(C(=O)NCCN4CCN(C)CC4)cc3nc2-c2cccc(C)c2)c1	34.7% (active)
CS(=O)(=O)Nc1cccc(C2=NN(S(=O)(=O)c3ccccc3)C(c3cccs3)C2)c1 (centres undefined)	25.9% (active)
Cc1cc(OC(C)C(=O)NC2CC(C)(C)NC(C)(C)C2)c2c(C)cc(=O)oc2c1 (centres undefined)	-9.17%
CCCOc1ccccc1C1CC(=O)Nc2cc3c(cc21)OCO3 (centres undefined)	51.8% (active)
COCCCNC(=S)N1CCN(c2nc(-c3cccc(OC)c3)cs2)CC1	51.1% (active)
O=C(NCCNc1ccc([N+](=O)[O-])cc1Cl)c1ccccc1F	35.2% (active)
COc1cc(OC)cc(C(=O)N[C@H](C(=O)OCC(=O)NC(C)c2ccccc2)C(C)C)c1 (some centres undefined)	65% (active)
COc1ccc(OC)c(C(c2nnnn2C(C)(C)C)N2CCc3ccccc3C2)c1 (centres undefined)	47.3% (active)
CN(C)CCCN(C(=O)c1ccc(S(=O)(=O)N2CCCc3ccccc32)cc1)c1nc2ccc(F)cc2s1	72.1% (active)
Fc1ccc(-c2ccc(-c3nn4c(-c5ccco5)nnc4s3)o2)cc1	12.7%
O=C(Cc1ccc(Cl)cc1)NC(=S)Nc1ccccc1O	96.4% (active)
O=C(CCCN1CCc2[nH]c3ccc(F)cc3c2C1)c1ccc(F)cc1	44.6% (active)
C=CCSc1nsc(NC(=O)Nc2cccc(C(C)=O)c2)n1	68.9% (active)
